Results reported in the supplement of paper PMC6555819.

Tests used:
Experiment in all cases: PBM binding z-score (relative to random genomic background probes); higher = stronger binding; sequences stand for … in GC…GCGATTGACAGCGTAGAATGAAGG
[1] = system: FXR:RXRa (NR concentration 270 nM, RXRa partner concentration 90 nM)
Outline: (§1)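 Ligand-free nuclear receptor dimers were applied to custom Agilent 4×180K protein-binding microarrays whose double-stranded probes carried direct-repeat seeds, single-nucleotide variants, half-site ablations and random human genomic background sequences in 34-nt variable regions. Incubation lasted 1 h. Binding z-scores were computed against the random background probes from regression-normalized fluorescence.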

[2] = system: LXRa:RXRa (NR concentration 270 nM, RXRa partner concentration 90 nM)
Outline: as §1

[3] = system: LXRa homodimer (NR concentration 270 nM)
Outline: as §1

[4] = system: LXRb:RXRa (NR concentration 270 nM, RXRa partner concentration 90 nM)
Outline: as §1

[5] = system: LXRb homodimer (NR concentration 270 nM)
Outline: as §1

[6] = system: PPARa:RXRa (NR concentration 270 nM, RXRa partner concentration 90 nM)
Outline: as §1

[7] = system: PPARg:RXRa (NR concentration 180 nM, RXRa partner concentration 90 nM)
Outline: as §1

[8] = system: PPARg:RXRa 270nM:90nM, anti-RXR (NR concentration 270 nM, RXRa partner concentration 90 nM)
Outline: as §1

[9] = system: PPARg:RXRa 30nM:10nM, anti-RXR (NR concentration 30 nM, RXRa partner concentration 10 nM)
Outline: as §1

[10] = system: PPARg:RXRa 90nM:30nM, anti-RXR (NR concentration 90 nM, RXRa partner concentration 30 nM)
Outline: as §1

[11] = system: PPARg:RXRa DBDmut IVT, anti-RXR (DBD mutation: RXRa K156A/R161A, NR concentration 270 nM, RXRa partner concentration 90 nM)
Outline: as §1

[12] = system: PPARg:RXRa IVT, anti-PPARg (NR concentration 270 nM, RXRa partner concentration 90 nM)
Outline: as §1

[13] = system: PPARg DBDmut:RXRa IVT, anti-PPARg (DBD mutation: PPARg1 K132A/R137A, NR concentration 270 nM, RXRa partner concentration 90 nM)
Outline: as §1

[14] = system: PPARg DBDmut IVT, anti-PPARg (DBD mutation: PPARg1 K132A/R137A, NR concentration 270 nM)
Outline: as §1

[15] = system: PPARg homodimer (NR concentration 180 nM)
Outline: as §1

[16] = system: PXR:RXRa (NR concentration 270 nM, RXRa partner concentration 90 nM)
Outline: as §1

[17] = system: PXR homodimer (NR concentration 270 nM)
Outline: as §1

[18] = system: RARa:RXR (NR concentration 270 nM, RXRa partner concentration 90 nM)
Outline: as §1

[19] = system: RARa homodimer (NR concentration 270 nM)
Outline: as §1

[20] = system: RARb:RXRa (NR concentration 270 nM, RXRa partner concentration 90 nM)
Outline: as §1

Sequence	PBM binding z-score [1]	PBM binding z-score [2]	PBM binding z-score [3]	PBM binding z-score [4]	PBM binding z-score [5]	PBM binding z-score [6]	PBM binding z-score [7]	PBM binding z-score [8]	PBM binding z-score [9]	PBM binding z-score [10]	PBM binding z-score [11]	PBM binding z-score [12]	PBM binding z-score [13]	PBM binding z-score [14]	PBM binding z-score [15]	PBM binding z-score [16]	PBM binding z-score [17]	PBM binding z-score [18]	PBM binding z-score [19]	PBM binding z-score [20]
TCTTGTAGATCAGCAGCTTAAGAAAGCTGGCCAA	-0.0933	-0.339	-0.557	-0.411	-0.692	0.41	-0.825	0.886	2.45	1.69	1.33	-0.294	-1.1	-0.39	-0.337	-0.0714	-0.755	0.087	-0.736	-0.491
CCAGACAGGTGCAAGGTAACTCAGTCTGGTACGC	-0.53	-0.47	-0.166	-0.568	-0.694	-0.13	0.366	0.416	-0.287	0.128	-0.395	-0.318	-0.426	-0.666	-0.0621	-0.444	-0.237	-0.146	-0.328	-0.0725
ATCTCCAGGTAAGACTCAGTTCAGTGAAGAACGC	0.579	0.595	0.65	0.641	0.696	0.265	0.0991	0.41	0.426	0.596	0.285	0.513	0.311	1.43	1.51	1.38	1.36	0.454	0.892	0.446
TCTGCCAGGTCAACGATGGTCAGCTAATCTGCTA	4.25	3.33	0.136	2.23	0.15	3.46	2.13	2.8	1.53	2.04	2.07	2.98	0.16	0.24	1.11	2.56	-0.453	2.89	-0.675	4.02
ATAACAAGGTGATCGTGAGGTCGTTGATACTAAC	1.71	1.19	0.521	1.1	0.521	1.89	0.967	0.692	0.235	0.705	1.16	1.89	1.52	0.304	0.85	3.06	1.63	2.01	0.293	1.51
CCTAGTTGGTCAGGAGGTAACACACCGGATATGA	0.273	0.0725	0.325	0.204	-0.0466	0.433	0.902	1.08	0.0146	0.419	0.719	1.36	0.594	0.266	1.37	0.0397	0.446	0.422	1.49	0.781
ATCTCTAGGCAAGACTCAGTTCAGTGAAGAACGC	-0.14	0.0146	-0.0156	-0.438	-0.221	-0.499	0.011	-0.156	-0.193	-0.262	0.117	-0.103	0.0484	-0.188	0.522	0.202	0.453	-0.255	-0.0609	-0.159
GTACCAAGGTGAATAGGTCGTAGATGAGTAGGCG	0.946	0.897	-0.305	0.416	-0.297	2.39	1.82	2.02	0.602	1.25	1.69	2.84	-0.433	-0.143	0.982	0.659	-0.144	1.8	0.467	2.17
TCTTGTAGATCAGCAGGCTAAGAAAGCTGGCCAA	-0.304	-0.495	-0.573	-0.216	-0.933	0.0616	-0.735	0.857	2.22	1.47	1.35	0.0627	-0.91	-0.15	-1.56	-0.333	-0.655	-0.459	-0.665	-0.469
CCTATTCGTTGACCATAAGGGCAACCGAAGCTCG	0.737	0.584	0.874	0.578	1.19	0.766	0.4	0.418	0.115	0.223	0.434	0.637	0.0621	0.266	1.7	0.841	0.82	1.41	1.43	1.82
AGAATGAGGCTATACGTAGATCAGGGAAGAAAGT	-0.393	-0.526	-0.213	-0.708	-0.243	0.0162	0.801	0.267	0.101	0.251	1.49	0.333	0.633	0.637	-0.215	-0.274	-0.0563	-0.0968	-0.0794	0.153
ATCGAAAGGTCGTGCGGTGAGTATACAGAAAGGC	5.34	4.25	0.222	3.12	1.5	4.84	3.25	3.58	1.04	2.23	0.148	1.68	0.719	0.4	3.06	3.2	0.322	3.75	0.484	3.7
TGAATGAGGTAATAAGATCAGGGAACGTTGCAAA	-0.101	-0.238	-0.404	-0.279	-0.0513	0.529	0.563	0.725	0.309	0.427	0.356	1.03	0.129	-0.853	-0.59	-0.275	-0.242	-0.0415	-0.474	-0.231
ACTAGTTGGTCAGCAGAGGTCACACACAATTCGG	4.13	4.71	4.06	4.34	1.39	4.7	3.33	3.79	1.16	3.11	1.92	3.43	1.09	0.493	3.51	5.73	1.6	5.96	2.56	4.17
